Compound activity: PubChem BioAssay, National Center for Advancing Translational Sciences (NCATS)
Hits are enriched below; roughly 2.3% of the tested compounds scored in any of these assays.
HepG2 tox = counter-screen for TGF-b inhibitors: cytotoxicity in HepG2 cells. Potency, µM (top dose mostly 46.1 µM), for inactives: at the top dose activity change, negative = cytotoxicity, most hits filed as cytotoxic. 0.76% of 410,000 active. HepG2 CAGA-GFP viability, ATP luminescence, 18 h
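CellTiter-Glo luminescence gave cytotoxicity after 18 hours at 37 degrees C. The cells were HepG2 CAGA-GFP in 1% FBS DMEM, stimulated with 500 pg/mL TGF-beta after compound addition. %Activity was normalised to no-cell wells (complete cell-killing) and DMSO (no toxicity), and curves were fitted and classified.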
ATXN2 expr inh = reduces ATXN2 reporter expression in HEK-293 cells; AID 1745845; 0.72% of 360,000 active; Potency, µM (series often up to 57 µM), inactives show top-dose activity change, negative = inhibition, usual class: inhibitors; HEK-293 ATXN2-luciferase reporter, luminescence, 24 h; also: % is scaled to controls: 0 for no effect and ±100 for the full control effect; nearly all actives have a fitted effect of over 55% in size
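ATXN2-luciferase reporter cells (luciferase flanked by upstream and downstream ATXN2 gene portions) were treated 24 h at 37 °C with compounds at up to 57 uM. SteadyGlo luminescence gave expression; GF-AFC fluorescence gave viability.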
S2 tox = cell viability loss in ATXN counter-screen. Potency, µM (series often up to 56.7 µM), actives largely listed as cytotoxic. 0.49% of 400,000 active. AID 651635. S2 cells (HEK-293 line with an ATXN2-luciferase reporter) viability, CellTiter-Fluor protease fluorescence, 24 h; also: nearly all actives have a fitted effect of over 40% in size
TGFb inhibitor = inhibitors of TGF-b signaling. HepG2 CAGA-GFP TGF-b/SMAD3 reporter, GFP fluorescence, 18 h; TGF-beta stimulated, 500 pg/mL final. Potency, µM (titrated, usually from 46.1 µM), for inactives: at the top dose activity, negative = inhibition, most hits filed as inhibitors. 1.2% of 410,000 active. AID 588855; also: % is scaled to controls: 0 for no effect and ±100 for the full control effect; nearly all actives have a fitted effect of over 65% in size
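GFP signal (ex488/em500-530) from TGF-beta-stimulated HEPG2 CAGA-GFP cells, 500 pg/mL final, 18 h at 37 degrees C in DMEM plus 1% FBS, normalized to unstimulated and DMSO-stimulated controls.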
The depositor's hits bear a star; i = inactive; ? = inconclusive; . = not tested or not shown; ! = a repeat was not active. Calls follow the shape of the dose curve; as a rule, active = well fitted curve in the direction sought with a large enough effect; inconclusive = small, poorly fitted or top-dose-only effect, or another doubt; inactive = no such curve, though single readings can be large; an effect the other way counts as inactive or inconclusive. Potency is read from the fitted curve at half-maximal effect.

SMILES	HepG2 tox	ATXN2 expr inh	S2 tox	TGFb inhibitor
CC(C)(C)c1ccc(C(=O)N2CCC(=O)N([C@H](COCc3ccccc3)Cc3ccccc3)CC2)cc1	.	32µM*	.	.
CC1(C)C(=O)C=CC(=O)C(C)(C)C(=O)C=CC(=O)C(C)(C)C2=CC=C(O2)C(C)(C)C(=O)C=CC1=O	-15%	25µM*	.	-6%
COc1ccc(CN2CCN(C(c3ccc(F)cc3)c3ccc(F)cc3)CC2)c(OC)c1OC	-28%	40µM*!	?	?
C[C@H](CO)N1C[C@H](C)[C@@H](CN(C)CC2CCCCC2)Oc2c(NC(=O)Cc3ccccc3)cccc2C1=O	16µM*	?	32µM*	16µM*
N/C(=N\OC(=O)/C=C/c1ccccc1Cl)c1cccnc1	-2%	93%	i	-1%
CC(=O)NC(C)c1cc(Cl)c2cccnc2c1O (centres undefined)	8.9µM*	7.9µM*	6.3µM*	7.1µM*
N=c1n(CCN2CCCCC2)c2ccccc2n1CC(=O)c1cccc([N+](=O)[O-])c1	13µM*	?	?	?
C/C=C/C(=O)[C@@H](C)[C@@H](/C=C/C[Si](C)(C)C)C(C)C	11%	.	.	-2%
CC(C)CC(NC(=O)OCc1ccccc1)C(=O)NC(Cc1c[nH]c2ccccc12)C(=O)O (centres undefined)	16%	15%	i	60%
O=C(CCS(=O)(=O)c1nc(-c2ccc3c(c2)OCO3)cc(C(F)(F)F)n1)Nc1ccc(Br)cc1	-105%	.	.	?
CCC(C)C(C(=O)OCC[N+](C)(CC)CC)c1ccccc1 (centres undefined)	.	.	i	.
COc1cc(C(=O)OCCN2CCOCC2)cc(OC)c1OC	-45%	-1%	i	2%
NS(=O)(=O)c1cccc(NC(=O)c2cc(=O)c3ccccc3o2)c1	3%	0%	i	-6%
COc1ccc(C2=CC(c3ccccc3Cl)n3nc(-c4ccc(C)cc4)nc3N2)cc1 (centres undefined)	-8%	-2%	.	-8%
CCCCCC1Nc2cc(C(F)(F)F)c(S(N)(=O)=O)cc2S(=O)(=O)N1 (centres undefined)	.	-1%	i	.
COc1ccccc1NC(=O)Nc1nc(C(N)CC(C)C)cs1 (centres undefined)	-83%	?	?	?
O=C(Nc1ccccc1)c1cc(C2CCCN(C(=O)C3CC3)C2)on1 (centres undefined)	8.9µM*	10µM*	i	1%
Cc1ccc(Nc2nc(N)c([N+](=O)[O-])c(NCc3ccco3)n2)cc1C	-69%	-8%	?	16µM*
CCCCCNC(=O)N1CCC(CN(Cc2ccc(Cl)cc2)Cc2ccc([N+](=O)[O-])s2)C1 (centres undefined)	.	27µM*	.	.
Cc1oc(-c2cccc(Cl)c2)nc1CN1CCC(C(=O)NCCc2ccc(Cl)cc2)CC1	-16%	1%	i	-1%
NC(=O)c1sc2nc3c(c(-c4ccco4)c2c1N)CCCC3	-21%	.	i	?
CC(=O)N(Cc1ccc(F)cc1)C1=C(NCCc2ccccc2)C(=O)c2ccccc2C1=O	4µM*	13µM*	28µM*	?
Cc1ccc(-c2nc3c(c(=O)c4ccccc4n3C)c(=O)n2Cc2ccco2)cc1	31%	-8%	i	13%
Cc1ccc(C(=O)C(c2ccccc2)N2Cc3ccccc3C2=N)cc1 (centres undefined)	-53%	0%	14µM*	?
COc1ccc(CNC(=O)CNS(=O)(=O)c2ccc(Cl)cc2)cc1	8%	6%	i	-6%
SMILES	HepG2 tox	ATXN2 expr inh	S2 tox	TGFb inhibitor
CC(C)(C)c1cc[n+](C2=C([O-])c3ccccc3C(=O)/C2=N\S(=O)(=O)c2ccccc2)cc1	i	?	?	14µM*
O=C(NCc1ccncc1)C1Cc2c(-c3ccccc3Oc3ccccc3)ccnc2O1 (centres undefined)	-57%	0%	?	14µM*
O=C1c2cccnc2C(=O)N1c1nc(-c2ccccc2)cs1	-4%	.	.	2%
O=C(Cn1ncc(Cl)c(Cl)c1=O)NC(=O)NC1CCCCC1	-52%	?	30µM*	?
CCCCCCCCCCCCCCCC(=O)O[C@@H]1CC(C)=C(/C=C/C(C)=C/C=C/C(C)=C/C=C/C=C(C)/C=C/C=C(C)/C=C/C2=C(C)C[C@@H](OC(=O)CCCCCCCCCCCCCCC)CC2(C)C)C(C)(C)C1	.	.	i	.
COc1ccccc1CCNC(C)CCc1ccc(O)cc1 (centres undefined)	-23%	-26%	i	16%
COc1cc(Cl)c(C)cc1NC(c1ccccc1)c1nnc(-c2ccccc2Cl)o1 (centres undefined)	-35%	.	.	18µM*
O=C(C[n+]1ccc(Cl)c2ccc(Cl)cc21)c1ccc(F)cc1	-7%	.	.	-10%
O=C1c2ccccc2C(=O)c2c1cccc2-n1nnc2ccccc21	-5%	-16%	i	17%
Nc1[nH]n2c(=O)cc(-c3ccccc3)nc2c1N=Nc1ccccc1	-30%	?	32µM*	-16%
Cc1cc(Nc2cccc(C(F)(F)F)c2)nc2ccc(NC(=O)c3cccnc3)cc12	-99%	?	18µM*	?
Cc1cc(NC(=O)CSc2nc(C(C)C)nc3c2c(=O)n(C)c(=O)n3C)no1	-6%	-12%	i	1%
COc1ccc(N2CCN(CCC(=O)c3ccc4ccccc4c3)CC2)cc1	-114%	-8%	i	11µM*
COc1ccc(-n2c(C)cc(C(=O)CN3C(=O)c4ccccc4C3=O)c2C)cc1	21%	8%	i	28%
COc1cccc(CNC(=O)C2CCCN(S(=O)(=O)N(C)c3ccc(F)cc3)C2)c1OC (centres undefined)	-34%	.	.	?
CCS(=O)(=O)n1nc(-c2ccc(C)cc2)nc1N	5%	-12%	i	-2%
C[C@@H]1C(c2ccccc2)=NN(c2ccccc2)[C@H]1C(=O)N1CCOC1=O	0%	11%	i	6%
COc1ccc(-c2ccc(C(=O)N(C)Cc3csc(C)n3)c(N3CCC(N4CCc5ccccc5C4)CC3)n2)cc1	.	.	i	.
Nc1nc(NCc2ccc(Cl)c(Cl)c2)c2[nH]cnc2n1	-21%	.	.	-14%
CC(=O)c1ccc(C(=O)NCC2Cc3cccc(-c4ncccn4)c3O2)cc1 (centres undefined)	.	.	i	.
Cc1cccc(N2CCN(S(=O)(=O)c3ccc4c(c3)NC(=O)C(C)S4)CC2)c1C (centres undefined)	0%	-24%	i	16µM*
Oc1ccc(CNc2ccccc2F)c2cccnc12	-24%	18µM*!	11µM*!	7.1µM*
CC(C)c1ccc(NC(=O)c2ccc(F)c(S(=O)(=O)N3CCc4ccccc43)c2)cc1	-15%	.	.	-25%
CC(C)N(C(=O)[C@H]1C[C@H](CC(=O)NCC23CC4CC(CC(C4)C2)C3)C(=O)N2CCc3c([nH]c4cc(CCC(=O)N(C)C)ccc34)[C@]12C)C(C)C	-72%	?	25µM*	?
COc1cc(=O)n2c(c1C(=O)N(C)Cc1nonc1C)CCN(Cc1ccc(F)cc1)CC2	.	.	i	.
COc1cc(CN2CCCC(n3cc(C(=O)N4CCCCC4)nn3)C2)cc2c1OCO2 (centres undefined)	.	.	i	.
